Records with an inconclusive call do not appear. Unmarked numbers belong to inactive results. Calls of active or inactive are those of the source. Calls come from the whole dose curve; as a rule, active = well fitted curve in the direction sought with a large enough effect; inconclusive = small, poorly fitted or top-dose-only effect, or another doubt; inactive = no such curve, though single readings can be large; an effect the other way counts as inactive or inconclusive.
molecular target: Rap guanine nucleotide exchange factor 4 (Homo sapiens) (UniProt Q8WZA2); assay: Confirmatory qHTS for agonist of cAMP-regulated guanine nucleotide exchange factor 4 (EPAC2) (AID 1645884); settings: EPAC2 GEF activity, Rap1B-BODIPY-GDP fluorescence; series mostly up to 154 µM; activation: at the top concentration;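 note: nucleotide exchange releases bodipy-GDP from Rap1 and this lowers its fluorescence; nearly all actives have a fitted effect of over 65% in size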
Sequence (Q8WZA2 whole entry, looked up): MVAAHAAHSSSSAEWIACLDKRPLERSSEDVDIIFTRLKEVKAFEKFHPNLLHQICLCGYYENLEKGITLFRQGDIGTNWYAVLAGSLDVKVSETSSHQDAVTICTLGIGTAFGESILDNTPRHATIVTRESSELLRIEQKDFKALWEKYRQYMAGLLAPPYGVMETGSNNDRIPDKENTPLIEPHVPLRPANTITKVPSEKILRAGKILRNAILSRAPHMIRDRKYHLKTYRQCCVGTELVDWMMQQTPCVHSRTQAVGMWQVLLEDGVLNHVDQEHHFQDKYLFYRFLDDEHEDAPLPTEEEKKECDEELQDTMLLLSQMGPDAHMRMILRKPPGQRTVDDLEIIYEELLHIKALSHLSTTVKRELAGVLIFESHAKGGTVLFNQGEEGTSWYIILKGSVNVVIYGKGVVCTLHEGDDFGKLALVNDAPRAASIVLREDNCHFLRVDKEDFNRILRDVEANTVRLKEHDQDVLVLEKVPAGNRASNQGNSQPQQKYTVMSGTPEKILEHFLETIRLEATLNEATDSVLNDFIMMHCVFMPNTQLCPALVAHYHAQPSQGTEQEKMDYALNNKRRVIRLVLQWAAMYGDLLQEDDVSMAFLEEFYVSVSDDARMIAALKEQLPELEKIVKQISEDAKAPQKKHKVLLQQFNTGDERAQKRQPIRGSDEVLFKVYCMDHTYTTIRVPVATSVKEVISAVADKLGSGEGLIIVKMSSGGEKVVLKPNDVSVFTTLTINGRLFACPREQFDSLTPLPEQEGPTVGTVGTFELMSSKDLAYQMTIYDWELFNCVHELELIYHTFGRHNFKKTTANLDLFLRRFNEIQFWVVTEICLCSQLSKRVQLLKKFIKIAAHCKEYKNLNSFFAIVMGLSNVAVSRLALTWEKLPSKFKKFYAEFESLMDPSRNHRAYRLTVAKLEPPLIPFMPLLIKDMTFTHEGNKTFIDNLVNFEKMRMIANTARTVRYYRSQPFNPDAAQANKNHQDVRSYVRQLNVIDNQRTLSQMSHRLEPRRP
% is set by controls: 0 for no effect and ±100 for the full control effect; potency is the fitted concentration of half-maximal effect.

Structure (SMILES)	activation	Potency
COc1ccc(C2Nc3ccccc3-c3cc(C)nn32)c(OC)c1 (stereo unspecified)	0% [at 83.8 µM, percent relative to cAMP agonist control]	
COc1ccc(S(=O)(=O)Nc2ccc(F)cc2)c(C)c1C	7.82%	
COc1ccc(CCn2c(O)cc3nn(-c4nc5ccccc5s4)c(=O)c-3c2C)cc1	0%	
COc1ccc(CN(Cc2ccco2)C(=O)c2ccccc2F)cc1	-4.8% [at 83.8 µM, percent relative to cAMP agonist control]	
CC1=CC(=C(C#N)c2nc3ccccc3s2)C=C(C)N1Cc1ccco1	23%	
CCc1ccc(N=C2NC(=O)/C(=C/c3ccc(OCC(=O)O)c(OC)c3)S2)cc1	3.81%	
Cc1ccc(NS(=O)(=O)c2cccc3cccnc23)c(Cl)c1	10.4%	
O=[N+]([O-])c1ccc(NS(=O)(=O)c2ccccc2)c(Cl)c1	-11.9%	
N#C/C(=C\c1ccc(Sc2ccccc2)o1)c1nc2ccccc2[nH]1		112 µM (active)
S=c1[nH]nc(-c2cc(-c3ccccc3)n[nH]2)n1/N=C/c1ccc(Cl)c(Cl)c1	2.21% [at 17.1 µM, percent relative to cAMP agonist control]	
COc1ccc2cc(-c3nc(Cl)c4c5c(sc4n3)CCCC5)c(=O)oc2c1	-11% [at 83.8 µM, percent relative to cAMP agonist control]	
O=C(O)CC/C(=C\c1cccc(NC(=O)c2ccccc2Cl)c1)c1nc2ccccc2s1	-7.59%	
Cc1nc(C)c(-c2csc(Nc3ccc(C(=O)O)c(O)c3)n2)s1	13.6%	
COC(/C(=N/O)c1ccc(Cl)cc1)c1ccccc1 (stereo unspecified)	9.01% [at 17.1 µM, percent relative to cAMP agonist control]	
COc1cc2ccccc2cc1C(=O)NC(=S)Nc1cccc(C(=O)O)c1	3.08% [at 17.1 µM, percent relative to cAMP agonist control]	
CCOc1ccc(/C=C2\SC(=S)N(NS(=O)(=O)c3ccccc3)C2=O)cc1OC		112 µM (active)
Cc1cc(Br)cn2c(Cc3ccsc3)c(-c3ccco3)nc12	5.83% [at 17.1 µM, percent relative to cAMP agonist control]	
Cc1ccc(N2C(=O)c3cccc4c(N)ccc(c34)C2=O)c2cccnc12		112 µM (active)
CNc1ccc(/C=C(\CCC(=O)O)c2nc3ccccc3s2)cc1[N+](=O)[O-]	0% [at 17.1 µM, percent relative to cAMP agonist control]	
NC(N)=N/N=C/c1ccc(OCc2ccc(Cl)cc2Cl)cc1	3.24% [at 17.1 µM, percent relative to cAMP agonist control]	
CCc1ccc(N=C2NC(=O)/C(=C/c3ccc(OCC(=O)O)cc3)S2)cc1	8.62% [at 17.1 µM, percent relative to cAMP agonist control]	
Cc1cc(=O)n(Cc2ccccc2)c2c1c(C)nn2C	-35.6% [at 83.8 µM, percent relative to cAMP agonist control]	
CCOC(=O)c1c(CSc2ccccc2)n(C)c2cc(Br)c(OCC(O)CNC(CO)(CO)CO)cc12 (stereo unspecified)		89.1 µM (active)
COc1ccc(C(=O)NCCn2cc(SCC(=O)NCCc3ccc(OC)c(OC)c3)c3ccccc32)cc1	2.02% [at 83.8 µM, percent relative to cAMP agonist control]	
O=C(Nc1cc(S(=O)(=O)N2CCCCC2)ccc1O)c1ccccc1NS(=O)(=O)c1ccc(F)c(F)c1		0.282 µM (active)
Oc1ccc(NCc2cccc(OCc3ccc(F)cc3)c2)cc1	10.4% [at 17.1 µM, percent relative to cAMP agonist control]	
O=c1oc2c3c(ccc2c2ccccc12)OCN(Cc1cccc(Cl)c1)C3	-5.05% [at 83.8 µM, percent relative to cAMP agonist control]	

molecular target: Rap guanine nucleotide exchange factor 4 (Homo sapiens) (UniProt Q8WZA2); assay: Confirmatory qHTS for antagonist of cAMP-regulated guanine nucleotide exchange factor 4 (EPAC2) (AID 1645885); settings: EPAC2 Rap1B-BODIPY-GDP exchange fluorescence, biochemical; series mostly up to 12.7 µM; activity change, negative = inhibition: at the top concentration; note: nearly all actives have a fitted effect of over 25% in size

Structure (SMILES)	activity change, negative = inhibition	Potency	outcome
Cn1c(SCC(=O)Nc2cccc(C(=O)O)c2)nnc1-c1cc2cc(Br)ccc2o1	4.94% [at 114 µM]		
O=C(OCCN1C(=O)c2cccc3c(N4CCOCC4)ccc(c23)C1=O)c1ccccc1Cl	2.94%		
O=C(/C=C/c1ccc(N2CCOCC2)cc1)c1ccccc1	-15.3% [at 114 µM]		
COc1ccc(OC)c(C2=CC(=O)C[C@H](c3ccc4c(c3)OCO4)C2)c1	-21.3%		
COc1ccc(C(=O)c2ccc(Br)cc2)c(OC)c1OC		6.01 µM (active)	
CCOc1cc(/C=C2\SC(=Nc3ccc(CC)cc3)NC2=O)ccc1OCC(=O)O	-9.78% [at 114 µM]		
O=C(O)COc1ccccc1/C=N/Nc1ccc(S(=O)(=O)Nc2ccc(Cl)cc2)cc1[N+](=O)[O-]	-10.7%		
COc1cc(/C=C2\CCn3c2nc2cc(C(=O)O)ccc2c3=O)ccc1OC(F)F	4.16% [at 114 µM]		
O=C(O)CC/C(=C\c1ccc(N2CCCC2)c([N+](=O)[O-])c1)c1nc2ccccc2s1	68.8% [at 114 µM]		
Oc1ccccc1N=Cc1c(O)ccc2ccccc12	-18.8%		
O=C(O)CCN1C(=O)/C(=C\c2cccc(OCC(=O)Nc3ccc(Cl)cc3)c2)SC1=S	2.09% [at 114 µM]		
Cc1c(CCC(=O)O)c(=O)oc2cc(OCc3ccccc3Br)ccc12		84.9 µM (active)	
COc1ccc(C2Nc3ccccc3-c3cc(C)nn32)c(OC)c1 (stereo unspecified)	31%		
COc1ccc(S(=O)(=O)Nc2ccc(F)cc2)c(C)c1C		5.36 µM (active)	
COc1ccc(CCn2c(O)cc3nn(-c4nc5ccccc5s4)c(=O)c-3c2C)cc1	46.6% [at 114 µM]		
COc1ccc(CN(Cc2ccco2)C(=O)c2ccccc2F)cc1	-26.3%		
CC1=CC(=C(C#N)c2nc3ccccc3s2)C=C(C)N1Cc1ccco1	175% [at 114 µM]		
CCc1ccc(N=C2NC(=O)/C(=C/c3ccc(OCC(=O)O)c(OC)c3)S2)cc1	13.6% [at 114 µM]		
Cc1ccc(NS(=O)(=O)c2cccc3cccnc23)c(Cl)c1	65.4% [at 114 µM]		
O=[N+]([O-])c1ccc(NS(=O)(=O)c2ccccc2)c(Cl)c1	33.6% [at 114 µM]		

Structure (SMILES)	activity change, negative = inhibition	Potency	outcome
N#C/C(=C\c1ccc(Sc2ccccc2)o1)c1nc2ccccc2[nH]1	67.9% [at 114 µM]		
S=c1[nH]nc(-c2cc(-c3ccccc3)n[nH]2)n1/N=C/c1ccc(Cl)c(Cl)c1	9.96%		
COc1ccc2cc(-c3nc(Cl)c4c5c(sc4n3)CCCC5)c(=O)oc2c1	-20.1%		
O=C(O)CC/C(=C\c1cccc(NC(=O)c2ccccc2Cl)c1)c1nc2ccccc2s1			inactive
Cc1nc(C)c(-c2csc(Nc3ccc(C(=O)O)c(O)c3)n2)s1	-20.9% [at 114 µM]		
COC(/C(=N/O)c1ccc(Cl)cc1)c1ccccc1 (stereo unspecified)	8.97%		
COc1cc2ccccc2cc1C(=O)NC(=S)Nc1cccc(C(=O)O)c1	-9.76%		
CCOc1ccc(/C=C2\SC(=S)N(NS(=O)(=O)c3ccccc3)C2=O)cc1OC		37.9 µM (active)	
Cc1cc(Br)cn2c(Cc3ccsc3)c(-c3ccco3)nc12	-3.41%		
Cc1ccc(N2C(=O)c3cccc4c(N)ccc(c34)C2=O)c2cccnc12	123% [at 114 µM]		
CNc1ccc(/C=C(\CCC(=O)O)c2nc3ccccc3s2)cc1[N+](=O)[O-]	-14.5%		
NC(N)=N/N=C/c1ccc(OCc2ccc(Cl)cc2Cl)cc1	-7.03%		
CCc1ccc(N=C2NC(=O)/C(=C/c3ccc(OCC(=O)O)cc3)S2)cc1	-5.97%		
Cc1cc(=O)n(Cc2ccccc2)c2c1c(C)nn2C	5.7%		
CCOC(=O)c1c(CSc2ccccc2)n(C)c2cc(Br)c(OCC(O)CNC(CO)(CO)CO)cc12 (stereo unspecified)		26.9 µM (active)	
COc1ccc(C(=O)NCCn2cc(SCC(=O)NCCc3ccc(OC)c(OC)c3)c3ccccc32)cc1	-4.3%		
O=C(Nc1cc(S(=O)(=O)N2CCCCC2)ccc1O)c1ccccc1NS(=O)(=O)c1ccc(F)c(F)c1	15.5%		
Oc1ccc(NCc2cccc(OCc3ccc(F)cc3)c2)cc1	-21.2%		
O=c1oc2c3c(ccc2c2ccccc12)OCN(Cc1cccc(Cl)c1)C3	-11.7%		
